Biological target: Glucocorticoid receptor (Homo sapiens) (UniProt P04150)
Assay: GR-EFC Redistribution (AID 451)
Settings: CHO-K1 GR-EFC translocation, beta-gal luminescence, 2 h; calls by dose curve
Excerpt: NIH Molecular Libraries Screening Centers Network [MLSCN]
NIH Chemical Genomics Center [NCGC]
The glucocorticoid receptor (GR) is a cytoplasmic receptor that belongs to the nuclear receptor family of ligand-dependent transcription factors. Upon glucocorticoid binding to its receptor, the glucocorticoid-GR complex translocates into the nucleus, where it binds as a dimer to specific DNA sequences (glucocorticoid response elements), enhancing or suppressing transcription of a wide variety of glucocorticoid-responsive genes. In addition to their important roles in normal physiology and metabolism, glucocorticoids are administered exogenously as treatments for a wide variety of allergic, autoimmune, and neoplastic conditions. Identification of compounds that modulate aspects of GR signalling would be useful in dissecting glucocorticoid response pathways as well as developing GR modulators with more targeted clinical effects.
Traditionally, GR modulators have been identified using receptor binding or direct transactivation assays. However, assays for glucocorticoid-dependent nuclear translocation can also be used to screen for compounds affecting GR signaling.
Immunocytochemical staining has been used to assay for GR translocation, but is not suitable for high throughout screening due to the multiple reagent addition and wash steps required. Recently, a novel cell-based GR assay in Enzyme Fragment Complementation (EFC) format was developed by DiscoveRx (Fremont, CA). The assay uses EFC of b-galactosidase (b-gal) as an indicator of GR-translocation in engineered CHO-K1 biosensor cells. The enzyme acceptor (EA) fragment of b-gal resides in the nucleus , as designed through the use of a proprietary set of sequence additions and modifications. The small peptide enzyme donor (ED) fragment of b-gal is fused directly to the C-terminus of GR, and is localized in the cytoplasm is the absence of receptor signaling. Upon binding to a GR ligand, the complex translocates to the nucleus, where intact enzyme activity is restored by complementation and b-gal activity is detected. We optimized this GR-EFC assay in homogenous 1536-well plate assay format for high throughput screening.
NCGC Assay Protocol Summary:
CHO-K1 cells stably expressing NLS-enzyme acceptor fragment (EA) of b-gal and GR-enzyme donor (ED) fragment of b-gal were maintained in F12 medium (Invitrogen, Carlsbad, CA) at 37 Celsius degrees under a humidified atmosphere containing 5% CO2 and 95% air. The medium contained 10% FBS, 2 mM L-glutamine, 50 U/ml penicillin 50 ug/ml streptomycin, and 250 ug/ml hygromycin and 500 ug/ml G418 (Invitrogen).
GR-translocation was measured beta-gal enzyme activity using the PathHunter Detection Kit containing cell membrane permeablizing reagent and beta-gal substrate (DiscoveRx, Fremont, CA). All compounds were screened as titrations from 0.6 nM to 46 uM final concentration. The assay was performed in 1536-well format as follows:
5 uL cell suspension (1,000 cells)/well
Incubation at 37 Celsius degrees for two hours
1.25 uL 1X detection buffer from the kit supplied by DiscoveRx
Incubation at room temperature for one hour
Read plate in luminescence mode in ViewLux plate reader (PerkinElmer)
Keywords: NIH Roadmap, MLSCN, MLI, MLSMR, GR-EFC, GREFC, qHTS, NCGC
Potency means the concentration at half of the fitted maximal effect.

Sequence of Glucocorticoid receptor (Homo sapiens) (P04150 whole entry, looked up): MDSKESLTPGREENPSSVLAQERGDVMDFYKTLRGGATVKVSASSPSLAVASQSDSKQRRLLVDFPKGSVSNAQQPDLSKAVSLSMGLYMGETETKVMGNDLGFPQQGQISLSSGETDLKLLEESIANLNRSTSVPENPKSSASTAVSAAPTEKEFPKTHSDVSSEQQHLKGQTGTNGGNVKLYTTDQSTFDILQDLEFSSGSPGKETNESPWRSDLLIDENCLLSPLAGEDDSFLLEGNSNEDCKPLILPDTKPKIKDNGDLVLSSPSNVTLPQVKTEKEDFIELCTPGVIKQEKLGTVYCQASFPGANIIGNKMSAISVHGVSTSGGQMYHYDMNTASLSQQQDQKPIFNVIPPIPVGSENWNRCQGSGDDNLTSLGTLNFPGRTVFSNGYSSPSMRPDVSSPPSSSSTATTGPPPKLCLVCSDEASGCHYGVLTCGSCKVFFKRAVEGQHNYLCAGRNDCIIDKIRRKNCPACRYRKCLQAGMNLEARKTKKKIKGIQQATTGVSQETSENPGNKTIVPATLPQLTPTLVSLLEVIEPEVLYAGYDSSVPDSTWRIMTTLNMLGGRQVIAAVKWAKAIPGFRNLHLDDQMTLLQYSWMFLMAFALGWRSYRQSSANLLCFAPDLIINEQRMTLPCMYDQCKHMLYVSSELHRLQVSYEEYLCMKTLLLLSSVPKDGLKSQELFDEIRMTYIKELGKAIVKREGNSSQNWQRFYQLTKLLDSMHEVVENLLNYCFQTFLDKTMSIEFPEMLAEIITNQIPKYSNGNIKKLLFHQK

Potency, inactive:
NCCNS(=O)(=O)c1ccc(N)cc1 > 9.22 µM, CCCCNc1nc(SC)nc2nc[nH]c12 > 9.22 µM, Cn1c(=O)c2[nH]c(/N=N\N3CCN(CCO)CC3)nc2n(C)c1=O > 9.22 µM, NCCNC(=S)S > 9.22 µM, C[C@@](N)(Cc1c[nH]c2ccccc12)C(=O)O > 9.22 µM, C[C@H](CC(=O)O)C(C(=O)O)C(=O)O > 9.22 µM, O=C(O)c1c(Cl)c(Cl)c(Cl)c(Cl)c1C(=O)Nc1ccc2cn[nH]c2c1 > 9.22 µM, Cc1ncn(-c2ccccc2O)c1C > 9.22 µM, Cc1onc(-c2c(F)cccc2Cl)c1C(=O)N[C@@H]1C(=O)N2[C@H]1SC(C)(C)[C@H]2C(=O)O > 9.22 µM, O=C(O)c1ccc(SSc2ccc(C(=O)O)cn2)nc1 > 9.22 µM, c1ccc(C(CCN2CC3CCC(CC3)C2)c2ccccc2)cc1 > 9.22 µM, C[N+](C)([O-])Cc1cc(-c2ccccc2)ccc1O > 9.22 µM, Nc1cccc(OCc2nc(N)nc(N)c2-c2ccc(Cl)cc2)c1 > 9.22 µM, O=C(O)c1c(-c2nccc3ccccc23)[nH]c(-c2ccccc2)c1S(=O)(=O)O > 9.22 µM, Nc1ncnc2c1ncn2[C@H]1O[C@@H](C(=O)O)[C@@H](O)[C@H]1O > 9.22 µM, O[C@H](COc1ccccc1)CN1CCCCC1 > 9.22 µM, O=c1[nH]c(SCc2cccc([N+](=O)[O-])c2)nc2nc[nH]c12 > 9.22 µM, Cc1ccccc1C(=N)c1ccccc1Cc1cccc2ccccc12 > 9.22 µM, Nc1nc2c(ncn2[C@@H]2C=C[C@@H](CO)C2)c(=O)[nH]1 > 9.22 µM, OC[C@@H]1O[C@@H](O)[C@H](N=Cc2ccc3c(c2)OCO3)[C@@H](O)[C@@H]1O > 9.22 µM, O=C(CSc1nc2ccccc2s1)c1sc2sc3ccccc3[n+]2c1O > 9.22 µM, COc1ccc2ccccc2c1/C=C\C(=O)c1ccccc1 > 9.22 µM, C[N+](C)(N)CCC[N+](C)(C)N > 9.22 µM, C/C(CC/C(C)=N/O)=N/O > 9.22 µM, Cc1[nH]c2ccccc2c1-c1cc(-c2cc(-c3c(C)[nH]c4ccccc34)on2)no1 > 9.22 µM, Cn1c(=S)c2[nH]c(SCCCc3ccccc3)nc2n(C)c1=O > 9.22 µM, Cc1ccc2c(c1)N[C@H](c1ccc(C(=O)O)cc1)c1cccn1-2 > 9.22 µM, Oc1ccc(Cc2cc(Cl)cc(Cl)c2O)cc1Cl > 9.22 µM, NC[C@H]1O[C@@H](n2cnc3c(=O)[nH]c(N)nc32)[C@@H](O)[C@@H]1O > 9.22 µM, OCCCNCc1ccncc1 > 9.22 µM, CC(=O)N[C@@H]1CONC1=O > 9.22 µM, CN1CCc2c(cc(O)c(O)c2Cl)[C@H](c2cccc(Cl)c2)C1 > 46 µM, NC(N)=NC(N)=Nc1ccc(S(=O)(=O)O)cc1 > 9.22 µM, CC(C)(N)CO[C@H]1C[C@H]2CC[C@@]1(C)C2(C)C > 9.22 µM, O=c1c2ccccc2sc2c(CO)ccc(NCCN3CCCCC3)c12 > 9.22 µM, C/C(=N/NS(=O)(=O)c1ccc(C)cc1)P(=O)(O)O > 9.22 µM, NS(=O)(=O)c1ccc(NC(=O)Nc2ccccc2F)cc1 > 9.22 µM, COc1ccc(/C=N\NC(=O)O)cc1 > 9.22 µM, C[C@@H](COc1ccc(/C=C\c2ccccc2)cc1)[N+](C)(C)C > 46 µM, CCOC(=O)C(C)(C)[C@H](O)C(C)C > 9.22 µM

Source: PubChem BioAssay (NCATS)
